Out of some 400,000 compounds screened, about 5,500 (1.4%) were called active. Another 9% or so got no clear call; they are omitted. The call rests on the fitted dose curve; in most records, active means well fitted cell-killing curve with a large enough effect; inconclusive means small, poorly fitted or top-dose-only effect, or effect the other way; inactive means flat fitted curve, though single readings scatter. What follows is part of a selection rich in actives, with near analogues and random picks from the rest. A call without a number means that no potency is given here.
Experiment: qHTS assay for MDR1-selective chemotherapeutics: Primary screen using the parental adenocarcinoma cell KB-3-1; further: nearly all actives have a fitted effect of over 60% in size
Settings: KB-3-1 viability, CellTiter-Glo ATP luminescence, 72 h; series mostly up to 46.1 µM
In short: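 Cytotoxicity in the drug-sensitive parental line KB-3-1 was scored as loss of CellTiter-Glo luminescence following 72 h incubation with compound. Values come from curve fitting of normalized concentration-response data.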
Potency means the concentration at half of the fitted maximal effect.

SMILES | Potency
COc1cc(Cl)c(C)cc1Nc1nnc(-n2nc(C)cc2C)c2ccccc12 | inactive
O=[n+]1c2c(n([O-])c3cc(Br)ccc31)CCC2 | inactive
CCCN1CCc2nc(N3CCN(C)CC3)ncc2C1 | inactive
Cc1ccc(CN2CCC(CNC(=O)c3cnn(-c4ccccc4Cl)c3C3CCN(C(=O)OC(C)(C)C)CC3)CC2)cc1 | inactive
NC(=O)C1CCN(c2cc(-c3ccc4c(c3)OCCCO4)ncn2)CC1 | inactive
Cc1nn(-c2ccccc2)c(C)c1NC(=O)COc1ccc(Cl)cc1Cl | 5.17 µM (active)
COc1ccccc1C(=O)Nc1ccc(C)c(S(=O)(=O)N2CCCCC2)c1 | inactive
CCCOc1cccc(C(=O)Nc2cccc(NC(=O)c3ccc(C(C)(C)C)cc3)c2)c1 | inactive
C=CCNC(=O)c1ccc2nc(-c3ccco3)c(-c3ccco3)nc2c1 | inactive
CN(C)c1ccc(/C=N\Nc2ccc([N+](=O)[O-])cc2[N+](=O)[O-])cc1Cl | inactive
COc1ccc(-c2nnc(SCC(=O)Nc3ccccc3C)o2)cc1OC | inactive
COc1ccc(C(C)=O)cc1CSc1nc2nc(C)cc(C)n2n1 | inactive
CC(C)Oc1ccc(NC(=O)c2cc3ccccc3o2)cc1 | inactive
COc1cccc(C(=O)NCc2ccc3c(c2)CCN3C(=O)c2ccncc2)c1 | inactive
CCOC(=O)c1cc2c(=O)n3ccccc3nc2n(CC2CCCO2)c1=NC(=O)c1ccccc1Br (configuration not stated) | inactive
CCOc1cc(C2C(C(=O)OC)=C(C)NC3=C2C(=O)c2ccccc23)ccc1O (configuration not stated) | inactive
Cc1cccc2sc(N(CCCN(C)C)C(=O)CCS(=O)(=O)c3ccccc3)nc12 | 20.6 µM (active)
Cc1c(-c2nsc(NC(=O)c3cccc(Cl)c3)n2)nnn1-c1ccccc1C(F)(F)F | 23.1 µM (active)
Cc1cc2c(cc1C)C(c1cccc(OC(C)C)c1)CC(=O)N2 (configuration not stated) | inactive
CN(O)C(=S)c1ccccc1 | 0.0052 µM (active)
CCOc1ccc(OCC)c(NS(=O)(=O)c2ccc3[nH]c(=O)ccc3c2)c1 | inactive
COc1ccc(Nc2cc(Sc3ccc(OC)cc3)ncn2)cc1 | inactive
Cc1oc(C)c2c(=O)cc(-c3ccc4c(c3)OCO4)cc(OC(=O)c3ccc(Cl)cc3)c12 | inactive
CCCOC(=O)c1[nH]c2c(c1C)C(=O)CC(c1cccs1)C2 (configuration not stated) | 0.651 µM (active)
CCc1ccc(NC(=O)CN2CCSc3ccc(S(=O)(=O)N4CCCC4)cc32)cc1 | 16.4 µM (active)

SMILES | Potency
O=C(Nc1nnc(Cc2ccc(Cl)cc2)s1)c1ccncc1 | inactive
COc1ccc(-c2cc(NC(C)=O)c3ncc(-c4cc(OC)c(OC)c(OC)c4)n3c2)cn1 | 5.8 µM (active)
CCCC1=Nc2cc(C(=O)NCCN3CCCC3)ccc2Sc2ccccc21 | inactive
Cc1cccn2c(=O)c(C(=O)NC(C)c3ccccc3)cnc12 (configuration not stated) | inactive
O=C(Cc1ccccc1)N/N=C/c1ccc(Cl)cc1Cl | inactive
COc1ccccc1C(=O)Nc1nc2nc(-c3ccccc3)cc(=O)n2[nH]1 | inactive
CC1CCN(c2ccc(C(=O)NCc3ccc4c(c3)OCO4)cc2[N+](=O)[O-])CC1 | inactive
COc1cc(OC)cc(C(=O)NCCc2csc3nc(-c4ccccc4F)nn23)c1 | inactive
O=C(Nc1ccc(S(=O)(=O)N2CCc3ccccc3C2)cc1)c1ccccc1 | 18.4 µM (active)
CCc1nc(N2CCN(C(C)=O)CC2)c2c3c(sc2n1)CCCC3 | inactive
CCOC(=O)c1ccc(NC(=O)CCn2cnnn2)cc1 | inactive
CN(C)c1ccc(/C=C/c2sc3ccccc3[n+]2C)cc1 | 6.51 µM (active)
COc1ccc(C)cc1-n1c(-c2ccc(C)cc2)cc2c1CC(C)(C)CC2=O | inactive
CC1CN(C(=O)N2CCC(C(=O)NCc3ccco3)CC2)c2cc(Cl)ccc2O1 (configuration not stated) | inactive
COc1ccc(S(=O)(=O)Nc2cc(C)on2)cc1NC(C)=O | inactive
O=C(NCC(c1ccco1)S(=O)(=O)c1cccs1)c1ccc(F)cc1 (configuration not stated) | inactive
Cc1sc2ncn(CC(=O)N3CCN(c4ccc(F)cc4)CC3)c(=O)c2c1S(=O)(=O)N1CCN(c2ncccn2)CC1 | inactive
COc1ccc(-c2nc3c4ccccc4n(CC(=O)Nc4ccc(C(C)=O)cc4)c(=O)n3n2)cc1 | inactive
Cc1ccc(NC2=C(c3ccc(C(F)(F)F)cc3)C(=O)c3ccccc32)cc1F | inactive
Cc1oc2ccc(O)c(CN3CCCCC3)c2c1C(=O)Nc1cccc(C(F)(F)F)c1 | inactive
CCCC[C@H]1COCCS(=O)(=O)N1Cc1cccc(Cl)c1 | inactive
O=C1OC(C(=O)Nc2cccc(Br)c2)Cc2ccccc21 (configuration not stated) | inactive
CC(C)Cn1c(C2CC(=O)N(c3ccccc3Cl)C2)nc2ccccc21 (configuration not stated) | inactive
Cc1nc2nc(SCC(=O)N(Cc3ccccc3)C(C)C)nn2c(C)c1Cc1ccccc1Cl | inactive
CC(=O)Nc1cccc(-c2ccnc3c2CC(C)(C(=O)NCc2ccccc2)O3)c1 (configuration not stated) | 2.91 µM (active)

SMILES | Potency
Cc1[nH]c2ccc(C(=O)N3CCN(C)CC3)cc2c1C | inactive
CCOc1ccccc1NC(=S)N1CCN(c2cccc(C)c2C)CC1 | inactive
N#CC(C#N)=CN=c1ccn(Cc2ccc(Cl)cc2Cl)cc1 | 16.4 µM (active)
CC(C)(C)c1cc(C(=O)NN)n(Cc2ccc(Cl)cc2Cl)n1 | inactive
Cc1c(/C=N/N2C(=O)C3C4C=CC(C4)C3C2=O)c2ccccc2n1C (configuration not stated) | inactive
CNC(=O)c1ccc(-c2nc(CN3CCc4ccccc43)c(C)o2)cc1 | inactive
O=C1N(Cc2ccccc2)c2ccc(Cl)cc2C1(O)c1c[nH]c2ccccc12 (configuration not stated) | inactive
COc1ccc(NC(=O)N2CCCn3nc(C)cc32)cc1OC | inactive
CC(=O)c1cc(NC(=O)c2ccccc2)c(=O)oc1/C=C/N(C)C | inactive
CC(=O)c1c(C)oc2ccc(NS(=O)(=O)c3ccc(C(=O)O)cc3)cc12 | inactive
Cc1nc(N=C(N)N)nc2c(C)cccc12 | 10.3 µM (active)
Cc1ccc(S(=O)(=O)c2nc(-c3cccs3)oc2N2CCCCC2)cc1 | inactive
COc1ccccc1C(c1nnnn1C(C)(C)C)N1CCN(Cc2ccccc2)CC1 (configuration not stated) | inactive
CCn1c(SCC(=O)NC2CC2)nnc1-c1ccccc1OC | inactive
CCN(CC)CCNCC(=O)Nc1ccc(Oc2ccccc2)cc1 | inactive
Cc1ccc(NC(=O)COC(=O)C2CC2)cc1S(=O)(=O)N1CCOCC1 | inactive
Cc1ccccc1NC(=S)N(CCCN1CCOCC1)Cc1cccs1 | inactive
CC(=O)c1cccc(NC(=O)c2nc(-c3ccccc3)n(-c3cccc(C)c3)n2)c1 | inactive
Cc1cccc(-c2nc(SCC(=O)Nc3cc(C)on3)c3c(=O)n(C)c(=O)n(C)c3n2)c1 | inactive
Cn1c(=O)c2c(SCC(=O)N3CCc4ccccc43)nc(-c3ccc(Cl)cc3)nc2n(C)c1=O | inactive
O=C(Nc1ccccc1Cl)N1CCC(CN2CCCCC2)CC1 | inactive
COc1ccc(C)c(Cn2c(-c3nonc3N)nc3ccccc32)c1 | 2.31 µM (active)
O=[N+]([O-])c1ccccc1S(=O)(=O)Nc1cccc2cccnc12 | inactive
CC1CCCCC1NC(=O)COc1ccc(C#N)cc1 (configuration not stated) | inactive
CCC(CC)C(=O)N1CCc2cc(OC)c(OC)cc2C1COc1ccc(F)cc1 (configuration not stated) | inactive

SMILES | Potency
COc1cc(NS(=O)(=O)c2cccs2)cc(OC)c1 | inactive
COc1cc2c(cc1OC)CN(C(=O)c1cc(S(=O)(=O)N3CCCCC3)ccc1Cl)CC2 | inactive
Cc1ccc(C(=O)N2c3ncnn3C3(CCCCC3)[C@@H]3CCCC[C@@H]32)cc1 | inactive
Cn1c2ccccc2c(=O)c2c(=O)n(Cc3ccco3)c(COc3ccccc3)nc21 | 7.31 µM (active)
O=C(Cn1nc(C(F)(F)F)c2c1CCCC2)Nc1ccc(Cl)cc1 | inactive
COc1cc(NC(=O)CN2CCN(S(=O)(=O)c3ccc(Br)cc3)CC2)cc(OC)c1 | inactive
CCOc1[nH]n(-c2ccc(Cl)cc2)c(=O)c1C=Nc1ccc(O)cc1 | 18.4 µM (active)
CCOc1cc(/C=C(\C#N)c2nc(-c3cccs3)c(NC(C)=O)s2)ccc1O | 8.2 µM (active)
COc1ccc(NC(=O)C(c2ccccc2)N2Cc3ccccc3C2=O)cc1 (configuration not stated) | inactive
Cc1ccc(CC2(C)C(=O)Nc3ccc(OC(F)(F)F)cc32)cc1 (configuration not stated) | inactive
CC(C)Cn1c(=O)c2ccccc2n2c(-c3cccc(Cl)c3)nnc12 | inactive
COc1cc(Cl)ccc1Nc1ncc(C(=O)N2CCN(c3ccccc3OC)CC2)c2ccccc12 | inactive
COc1cccc(N2CCN(S(=O)(=O)c3ccc4c(c3)CCCN4C(C)=O)CC2)c1 | inactive
O=C(Nc1nnc(C2CC(=O)N(c3ccc(Cl)cc3)C2)s1)c1ccco1 (configuration not stated) | inactive
COc1ccc(C2CC(=O)N(Cc3ccccc3C)c3c2c(C)nn3-c2nc(C)cc(C)n2)c(OC)c1 (configuration not stated) | inactive
Cc1cc(=O)n(CC(=O)Nc2cccc([N+](=O)[O-])c2)c(-n2nc(C)cc2C)n1 | inactive
COc1ccccc1NC(=O)CSC1=Nc2ccccc2C2=NC(CC(=O)NCc3cccs3)C(=O)N12 (configuration not stated) | inactive
O=C(Cn1nc(CNc2ccc(Cl)cc2)[n+]2c1CCCCC2)c1ccc(Cl)cc1 | 16.4 µM (active)
COc1ccc(-c2nc(=N)sn2-c2ccccc2)cc1 | inactive
CCC(=O)N1CCc2cc(S(=O)(=O)NC(C(=O)Nc3ccc(C(C)=O)cc3)C(C)C)ccc21 (configuration not stated) | inactive
S=c1[nH]c(=S)c2n[nH]nc2[nH]1 | inactive
O=C(COc1ccccc1F)Nc1ccc(C(=O)OCc2cc(=O)n3nc(C4CC4)sc3n2)cc1 | inactive

Reference: PubChem BioAssay AID1347075 (National Center for Advancing Translational Sciences (NCATS), 2019)
